Holding throughout (test): DAPPL (digital affinity profiling via proximity ligation, sequencing); 10 mM Tris-HCl pH 7.5, 50 mM NaCl, 1 mM DTT, 4% glycerol, room temperature, 30 min; GST-TFs on glutathione beads, 16-mer random dsDNA library, 0.1% formaldehyde crosslink after washing; high values mean tight binding
One assay concerns the target T1, FEV (Homo sapiens, UniProt Q99581 1-238).
T1 sequence: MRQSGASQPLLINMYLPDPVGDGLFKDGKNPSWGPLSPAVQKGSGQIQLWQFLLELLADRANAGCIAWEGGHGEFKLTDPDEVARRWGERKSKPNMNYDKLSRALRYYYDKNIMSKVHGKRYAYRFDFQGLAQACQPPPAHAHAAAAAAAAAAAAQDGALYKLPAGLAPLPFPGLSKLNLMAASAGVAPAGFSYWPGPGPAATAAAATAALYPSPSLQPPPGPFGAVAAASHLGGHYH
The note with it: protein: recombinant; tags: N-terminal GST; dsDNA, one strand shown. In outline:
(§1)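 Yeast served to express human transcription factors as GST fusions, which were then captured on glutathione beads and labelled with DNA barcodes. Pooled with a tag-only sample, they were incubated with 200 nmole of a 16-mer random double-stranded DNA library for 30 min at room temperature in Tris/NaCl/DTT/glycerol buffer, washed, crosslinked with 0.1% formaldehyde, ligated by proximity, amplified by PCR and sequenced. Dividing each hexamer's read frequency for a factor by its frequency for the tag-only sample gives the binding signal.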

The target in the next assay is ETV5 (Homo sapiens, UniProt P41161 1-510). To be noted: protein: recombinant; tags: N-terminal GST; dsDNA, one strand shown. An outline of the steps:
as §1

Another assay has as its target HSF1 (Homo sapiens, UniProt Q00613 1-529). The note with it: protein: recombinant; tags: N-terminal GST; chain copies: 3; dsDNA, one strand shown. In outline: as §1
For the next assay, the target named is T2, SPIC (Homo sapiens, UniProt Q8N5J4 1-248).
T2 sequence: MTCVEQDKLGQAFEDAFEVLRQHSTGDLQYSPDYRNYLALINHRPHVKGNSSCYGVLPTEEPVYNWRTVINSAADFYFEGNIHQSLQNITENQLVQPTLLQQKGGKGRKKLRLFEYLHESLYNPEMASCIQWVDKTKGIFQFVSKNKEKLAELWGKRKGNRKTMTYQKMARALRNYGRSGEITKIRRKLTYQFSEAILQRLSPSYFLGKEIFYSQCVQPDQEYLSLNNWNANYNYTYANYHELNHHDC
To be noted: protein: recombinant; tags: N-terminal GST; dsDNA, one strand shown. In outline: as §1

A further assay concerns the target ELF4 (Homo sapiens, UniProt Q99607 1-663). The note with it: protein: recombinant; tags: N-terminal GST; dsDNA, one strand shown. In outline: as §1
The next assay has as its target T3, ELK4 (Homo sapiens, UniProt P28324-2 1-405).
T3 sequence: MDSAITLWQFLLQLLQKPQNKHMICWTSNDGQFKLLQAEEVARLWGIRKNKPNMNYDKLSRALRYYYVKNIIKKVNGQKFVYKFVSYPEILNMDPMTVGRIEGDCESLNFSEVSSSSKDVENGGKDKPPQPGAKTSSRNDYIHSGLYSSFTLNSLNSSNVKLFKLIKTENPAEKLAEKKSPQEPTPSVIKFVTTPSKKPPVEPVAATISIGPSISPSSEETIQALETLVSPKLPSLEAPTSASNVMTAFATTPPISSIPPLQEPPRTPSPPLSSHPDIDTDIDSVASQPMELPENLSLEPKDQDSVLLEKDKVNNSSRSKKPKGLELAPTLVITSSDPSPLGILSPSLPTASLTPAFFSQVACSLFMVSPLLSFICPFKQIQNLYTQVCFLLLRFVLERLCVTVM
To be noted: protein: recombinant; tags: N-terminal GST; dsDNA, one strand shown. In outline: as §1

A further assay concerns the target T4, ETV2 (Homo sapiens, UniProt O00321 1-342).
T4 sequence: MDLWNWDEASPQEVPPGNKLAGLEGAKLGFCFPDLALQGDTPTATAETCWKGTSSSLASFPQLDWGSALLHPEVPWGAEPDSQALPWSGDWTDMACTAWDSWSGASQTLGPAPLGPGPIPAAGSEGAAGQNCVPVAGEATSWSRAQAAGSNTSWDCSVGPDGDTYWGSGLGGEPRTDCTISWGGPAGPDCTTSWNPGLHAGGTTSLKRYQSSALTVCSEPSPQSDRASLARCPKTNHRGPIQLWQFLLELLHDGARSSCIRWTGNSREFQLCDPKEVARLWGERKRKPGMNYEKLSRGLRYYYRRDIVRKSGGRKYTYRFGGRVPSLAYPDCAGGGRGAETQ
To be noted: protein: recombinant; tags: N-terminal GST; dsDNA, one strand shown. An outline of the steps: as §1

A further assay has as its target T5, ELF3 (Homo sapiens, UniProt P78545 1-371).
T5 sequence: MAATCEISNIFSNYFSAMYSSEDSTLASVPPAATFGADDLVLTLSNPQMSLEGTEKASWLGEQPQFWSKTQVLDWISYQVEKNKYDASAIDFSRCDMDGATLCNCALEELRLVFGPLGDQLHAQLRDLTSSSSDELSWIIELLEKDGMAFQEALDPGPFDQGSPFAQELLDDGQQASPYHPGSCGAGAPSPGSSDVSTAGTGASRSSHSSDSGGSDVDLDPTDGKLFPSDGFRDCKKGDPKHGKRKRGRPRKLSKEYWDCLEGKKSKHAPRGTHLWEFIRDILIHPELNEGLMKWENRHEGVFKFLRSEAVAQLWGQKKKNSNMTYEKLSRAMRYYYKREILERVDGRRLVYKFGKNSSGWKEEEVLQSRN
To be noted: protein: recombinant; tags: N-terminal GST; dsDNA, one strand shown. An outline of the steps:
as §1

The next assay addresses CRX (Homo sapiens, UniProt O43186 1-299). To be noted: protein: recombinant; tags: N-terminal GST; dsDNA, one strand shown. An outline of the steps: as §1
In another assay the target is ETV1 (Homo sapiens, UniProt P50549 1-477). The note with it: protein: recombinant; tags: N-terminal GST; dsDNA, one strand shown. An outline of the steps:
as §1

For another assay, the target named is T6, ERF (Homo sapiens, UniProt P50548 1-548).
T6 sequence: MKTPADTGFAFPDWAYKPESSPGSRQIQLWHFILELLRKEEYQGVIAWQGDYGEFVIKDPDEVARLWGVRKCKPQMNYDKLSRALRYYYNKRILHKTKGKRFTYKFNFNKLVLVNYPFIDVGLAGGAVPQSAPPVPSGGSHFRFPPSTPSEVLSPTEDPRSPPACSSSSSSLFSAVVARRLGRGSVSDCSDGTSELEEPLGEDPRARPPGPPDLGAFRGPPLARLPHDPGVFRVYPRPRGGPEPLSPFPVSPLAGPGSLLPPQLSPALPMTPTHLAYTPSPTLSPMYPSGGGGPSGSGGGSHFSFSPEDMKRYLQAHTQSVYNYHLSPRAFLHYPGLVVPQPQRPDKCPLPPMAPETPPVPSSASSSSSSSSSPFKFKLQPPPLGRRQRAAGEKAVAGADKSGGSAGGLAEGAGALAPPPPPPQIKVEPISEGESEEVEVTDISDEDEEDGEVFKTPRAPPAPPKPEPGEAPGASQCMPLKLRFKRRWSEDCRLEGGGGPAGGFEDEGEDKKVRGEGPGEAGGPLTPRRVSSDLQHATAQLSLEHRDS
The note with it: protein: recombinant; tags: N-terminal GST; dsDNA, one strand shown. An outline of the steps: as §1

In a further assay the target is T7, ETV3L (Homo sapiens, UniProt Q6ZN32 1-361).
T7 sequence: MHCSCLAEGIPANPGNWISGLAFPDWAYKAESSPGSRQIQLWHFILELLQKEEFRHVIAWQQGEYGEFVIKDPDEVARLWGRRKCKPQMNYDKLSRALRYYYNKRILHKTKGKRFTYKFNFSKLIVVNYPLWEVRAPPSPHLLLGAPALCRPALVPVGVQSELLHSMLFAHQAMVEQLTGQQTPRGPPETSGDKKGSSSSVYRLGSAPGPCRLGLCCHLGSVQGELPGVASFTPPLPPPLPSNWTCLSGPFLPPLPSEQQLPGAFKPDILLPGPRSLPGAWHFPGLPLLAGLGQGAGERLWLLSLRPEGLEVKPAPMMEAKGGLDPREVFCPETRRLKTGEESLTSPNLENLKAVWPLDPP
The note with it: protein: recombinant; tags: N-terminal GST; dsDNA, one strand shown. An outline of the steps: as §1

Another assay has as its target T8, ETS2 (Homo sapiens, UniProt P15036 1-469).
T8 sequence: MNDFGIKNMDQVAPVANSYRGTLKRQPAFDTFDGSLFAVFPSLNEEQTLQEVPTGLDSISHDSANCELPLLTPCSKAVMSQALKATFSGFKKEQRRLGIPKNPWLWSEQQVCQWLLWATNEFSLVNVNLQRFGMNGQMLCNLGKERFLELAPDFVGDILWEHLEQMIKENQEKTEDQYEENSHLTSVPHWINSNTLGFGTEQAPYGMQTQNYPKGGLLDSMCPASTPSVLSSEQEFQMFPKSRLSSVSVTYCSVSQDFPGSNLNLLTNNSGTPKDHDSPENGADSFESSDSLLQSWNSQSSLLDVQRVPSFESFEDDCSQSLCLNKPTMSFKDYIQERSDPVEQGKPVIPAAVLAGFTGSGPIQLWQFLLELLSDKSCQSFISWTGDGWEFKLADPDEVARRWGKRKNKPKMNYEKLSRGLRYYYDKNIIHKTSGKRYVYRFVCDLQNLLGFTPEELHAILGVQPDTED
The note with it: protein: recombinant; tags: N-terminal GST; dsDNA, one strand shown. In outline:
as §1

The target in another assay is T9, SPDEF (Homo sapiens, UniProt O95238 1-335).
T9 sequence: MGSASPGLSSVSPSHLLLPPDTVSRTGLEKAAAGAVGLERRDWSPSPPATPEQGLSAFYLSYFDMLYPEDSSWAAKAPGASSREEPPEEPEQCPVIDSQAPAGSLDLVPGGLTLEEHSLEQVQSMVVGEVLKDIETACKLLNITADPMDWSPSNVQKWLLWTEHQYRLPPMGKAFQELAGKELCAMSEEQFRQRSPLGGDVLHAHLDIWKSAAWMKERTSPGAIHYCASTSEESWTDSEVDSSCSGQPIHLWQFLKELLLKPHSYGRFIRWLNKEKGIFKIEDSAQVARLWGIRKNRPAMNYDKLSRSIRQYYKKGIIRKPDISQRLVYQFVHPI
To be noted: protein: recombinant; tags: N-terminal GST; dsDNA, one strand shown. In outline:
as §1

For another assay, the target named is T10, ETV7 (Homo sapiens, UniProt Q9Y603 1-341).
T10 sequence: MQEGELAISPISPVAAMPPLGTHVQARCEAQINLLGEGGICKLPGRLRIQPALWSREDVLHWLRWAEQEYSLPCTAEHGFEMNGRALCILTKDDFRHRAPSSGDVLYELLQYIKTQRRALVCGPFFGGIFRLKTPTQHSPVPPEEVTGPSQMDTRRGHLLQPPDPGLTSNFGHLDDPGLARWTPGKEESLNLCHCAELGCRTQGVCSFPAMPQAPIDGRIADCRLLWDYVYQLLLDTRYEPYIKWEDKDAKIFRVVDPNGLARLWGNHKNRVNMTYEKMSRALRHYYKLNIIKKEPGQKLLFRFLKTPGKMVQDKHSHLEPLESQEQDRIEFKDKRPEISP
To be noted: protein: recombinant; tags: N-terminal GST; dsDNA, one strand shown. An outline of the steps: as §1

The target of a further assay is T11, ELF5 (Homo sapiens, UniProt Q9UKW6-2 1-255).
T11 sequence: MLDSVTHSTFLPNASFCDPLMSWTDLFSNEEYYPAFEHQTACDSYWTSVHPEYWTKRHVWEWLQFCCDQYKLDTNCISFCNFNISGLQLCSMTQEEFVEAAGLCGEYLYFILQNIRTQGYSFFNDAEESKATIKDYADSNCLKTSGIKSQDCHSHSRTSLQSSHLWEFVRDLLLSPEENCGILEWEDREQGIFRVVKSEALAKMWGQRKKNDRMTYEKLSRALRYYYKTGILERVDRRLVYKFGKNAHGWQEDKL
To be noted: protein: recombinant; tags: N-terminal GST; dsDNA, one strand shown. In outline:
as §1

The next assay has as its target T12, ETV3 (Homo sapiens, UniProt P41162-2 1-143).
T12 sequence: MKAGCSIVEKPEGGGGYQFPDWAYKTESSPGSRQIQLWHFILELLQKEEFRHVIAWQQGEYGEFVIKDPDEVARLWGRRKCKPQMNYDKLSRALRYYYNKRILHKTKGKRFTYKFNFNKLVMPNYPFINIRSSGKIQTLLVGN
The note with it: protein: recombinant; tags: N-terminal GST; dsDNA, one strand shown. An outline of the steps:
as §1

For another assay, the target named is ETV6 (Homo sapiens, UniProt P41212 1-452). To be noted: protein: recombinant; tags: N-terminal GST; dsDNA, one strand shown. In outline: as §1
Sequence of ETV6 (P41212 whole entry): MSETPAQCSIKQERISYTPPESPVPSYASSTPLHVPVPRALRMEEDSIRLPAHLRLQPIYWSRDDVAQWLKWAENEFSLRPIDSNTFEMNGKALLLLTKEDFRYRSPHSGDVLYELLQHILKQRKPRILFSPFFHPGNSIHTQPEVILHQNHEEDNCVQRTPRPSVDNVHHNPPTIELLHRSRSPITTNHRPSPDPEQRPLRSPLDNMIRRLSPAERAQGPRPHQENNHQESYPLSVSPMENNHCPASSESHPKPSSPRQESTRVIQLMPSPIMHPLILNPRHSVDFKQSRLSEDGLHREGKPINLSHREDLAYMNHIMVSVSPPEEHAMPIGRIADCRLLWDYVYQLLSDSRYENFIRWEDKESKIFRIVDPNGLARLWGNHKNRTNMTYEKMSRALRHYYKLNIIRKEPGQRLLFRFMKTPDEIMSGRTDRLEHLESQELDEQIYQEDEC

Sequence of ETV1 (P50549 whole entry): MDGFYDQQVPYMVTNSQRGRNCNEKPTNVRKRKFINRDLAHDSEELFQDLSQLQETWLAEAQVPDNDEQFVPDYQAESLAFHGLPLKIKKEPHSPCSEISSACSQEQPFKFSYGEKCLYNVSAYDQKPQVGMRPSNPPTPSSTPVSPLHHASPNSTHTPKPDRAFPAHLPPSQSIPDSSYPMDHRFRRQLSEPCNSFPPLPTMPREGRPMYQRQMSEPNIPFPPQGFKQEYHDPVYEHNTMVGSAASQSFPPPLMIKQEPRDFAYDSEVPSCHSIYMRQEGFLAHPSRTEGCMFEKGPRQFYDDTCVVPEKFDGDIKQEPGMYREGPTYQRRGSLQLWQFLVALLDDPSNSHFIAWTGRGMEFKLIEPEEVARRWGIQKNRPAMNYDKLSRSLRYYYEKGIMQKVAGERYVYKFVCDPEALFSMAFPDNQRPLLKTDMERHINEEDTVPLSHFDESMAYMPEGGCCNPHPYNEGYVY
Sequence of ELF4 (Q99607 whole entry): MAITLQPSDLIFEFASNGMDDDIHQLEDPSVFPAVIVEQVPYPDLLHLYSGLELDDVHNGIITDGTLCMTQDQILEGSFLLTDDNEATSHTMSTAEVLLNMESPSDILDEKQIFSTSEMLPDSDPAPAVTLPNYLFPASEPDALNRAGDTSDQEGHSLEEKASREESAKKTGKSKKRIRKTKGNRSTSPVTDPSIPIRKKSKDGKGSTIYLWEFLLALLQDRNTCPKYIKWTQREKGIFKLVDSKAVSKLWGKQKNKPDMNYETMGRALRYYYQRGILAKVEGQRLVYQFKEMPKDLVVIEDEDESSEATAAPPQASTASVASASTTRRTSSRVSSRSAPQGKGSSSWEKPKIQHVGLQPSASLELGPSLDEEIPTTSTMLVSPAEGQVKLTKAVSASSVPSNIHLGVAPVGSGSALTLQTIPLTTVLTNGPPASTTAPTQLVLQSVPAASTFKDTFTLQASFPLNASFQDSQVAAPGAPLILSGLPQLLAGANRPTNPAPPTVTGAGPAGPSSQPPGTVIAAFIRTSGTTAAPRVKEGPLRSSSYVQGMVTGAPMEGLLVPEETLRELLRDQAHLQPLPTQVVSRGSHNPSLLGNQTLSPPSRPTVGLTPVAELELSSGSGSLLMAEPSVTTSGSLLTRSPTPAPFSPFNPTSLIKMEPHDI
Sequence of HSF1 (Q00613 whole entry): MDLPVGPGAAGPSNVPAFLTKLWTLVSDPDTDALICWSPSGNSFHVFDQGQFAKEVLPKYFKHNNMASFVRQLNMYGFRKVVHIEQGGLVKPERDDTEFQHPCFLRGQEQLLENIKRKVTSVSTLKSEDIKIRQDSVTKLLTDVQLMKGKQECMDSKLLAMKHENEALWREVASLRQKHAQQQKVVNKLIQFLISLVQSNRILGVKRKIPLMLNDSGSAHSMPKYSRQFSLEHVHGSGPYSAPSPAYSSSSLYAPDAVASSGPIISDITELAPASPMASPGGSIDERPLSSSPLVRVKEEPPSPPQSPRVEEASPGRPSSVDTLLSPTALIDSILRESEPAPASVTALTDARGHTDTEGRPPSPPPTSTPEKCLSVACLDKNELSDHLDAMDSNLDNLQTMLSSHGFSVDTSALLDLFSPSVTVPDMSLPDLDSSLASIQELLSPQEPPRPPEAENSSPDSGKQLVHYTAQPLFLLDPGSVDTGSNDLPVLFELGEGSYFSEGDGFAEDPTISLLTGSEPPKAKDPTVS
Sequence of ETV5 (P41161 whole entry): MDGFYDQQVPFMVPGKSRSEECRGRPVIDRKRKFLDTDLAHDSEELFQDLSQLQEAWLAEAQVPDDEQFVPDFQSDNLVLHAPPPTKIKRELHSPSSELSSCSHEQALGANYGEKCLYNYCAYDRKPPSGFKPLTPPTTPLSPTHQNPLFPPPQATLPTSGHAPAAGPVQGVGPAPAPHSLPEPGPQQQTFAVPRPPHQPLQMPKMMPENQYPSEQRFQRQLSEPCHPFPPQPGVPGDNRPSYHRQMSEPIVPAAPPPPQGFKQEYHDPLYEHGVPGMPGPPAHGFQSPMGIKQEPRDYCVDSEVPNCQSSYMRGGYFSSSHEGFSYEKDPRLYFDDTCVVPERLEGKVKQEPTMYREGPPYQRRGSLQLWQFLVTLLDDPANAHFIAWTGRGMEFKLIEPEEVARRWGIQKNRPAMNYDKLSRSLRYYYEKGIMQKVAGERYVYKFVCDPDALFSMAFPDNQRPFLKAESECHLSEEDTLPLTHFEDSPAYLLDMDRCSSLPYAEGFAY
Sequence of CRX (O43186 whole entry): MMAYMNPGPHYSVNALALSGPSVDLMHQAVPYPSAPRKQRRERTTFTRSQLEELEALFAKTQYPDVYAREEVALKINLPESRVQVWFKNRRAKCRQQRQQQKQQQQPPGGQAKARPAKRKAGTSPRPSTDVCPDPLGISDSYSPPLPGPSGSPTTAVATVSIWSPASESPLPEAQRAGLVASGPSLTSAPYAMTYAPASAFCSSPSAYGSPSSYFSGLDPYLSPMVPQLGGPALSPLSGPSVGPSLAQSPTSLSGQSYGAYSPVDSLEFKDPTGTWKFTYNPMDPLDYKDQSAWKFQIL

TCCTTT: the binding signal is 1.69 fold enrichment (6-mer frequency, TF over GST control) with FEV; 1.69 fold enrichment (6-mer frequency, TF over GST control) with ETV5; 1.57 fold enrichment (6-mer frequency, TF over GST control) in the assay with HSF1; 1.76 fold enrichment (6-mer frequency, TF over GST control) with SPIC; 1.77 fold enrichment (6-mer frequency, TF over GST control) with ELF4; 1.62 fold enrichment (6-mer frequency, TF over GST control) with ELK4. In addition, the binding signal in the assay with ETV2 was 1.47 fold enrichment (6-mer frequency, TF over GST control); with ELF3 it was 1.78 fold enrichment (6-mer frequency, TF over GST control); in the assay with CRX it was 1.67 fold enrichment (6-mer frequency, TF over GST control); in the assay with ETV1, 1.68 fold enrichment (6-mer frequency, TF over GST control); with ERF it was 1.62 fold enrichment (6-mer frequency, TF over GST control); with ETV3L it was 1.85 fold enrichment (6-mer frequency, TF over GST control). For the same sequence, the binding signal was 1.67 fold enrichment (6-mer frequency, TF over GST control) with ETS2; 1.76 fold enrichment (6-mer frequency, TF over GST control) in the assay with SPDEF; 1.59 fold enrichment (6-mer frequency, TF over GST control) with ETV7; 2 fold enrichment (6-mer frequency, TF over GST control) with ELF5; 1.78 fold enrichment (6-mer frequency, TF over GST control) with ETV3; 1.76 fold enrichment (6-mer frequency, TF over GST control) with ETV6.
